Bioassay records as filed in PubChem BioAssay.
This is a sample that favours compounds with a hit; in the whole collection about 10% have one here.
GPT2 inh: GPT2 alanine aminotransferase inhibition. Q8TD30. Recombinant GPT2, coupled pyruvate oxidase/HRP Amplex Red fluorescence. Potency, µM (series often up to 57.7 µM), for inactives: at the top dose activity change, negative = inhibition, actives largely listed as inhibitors. 100,000 tested, 0.25% active; further: on the % scale 0 is the no-effect control and ±100 the full control effect; nearly all actives have a fitted effect of over 60% in size
Target sequence (Q8TD30 whole entry, looked up): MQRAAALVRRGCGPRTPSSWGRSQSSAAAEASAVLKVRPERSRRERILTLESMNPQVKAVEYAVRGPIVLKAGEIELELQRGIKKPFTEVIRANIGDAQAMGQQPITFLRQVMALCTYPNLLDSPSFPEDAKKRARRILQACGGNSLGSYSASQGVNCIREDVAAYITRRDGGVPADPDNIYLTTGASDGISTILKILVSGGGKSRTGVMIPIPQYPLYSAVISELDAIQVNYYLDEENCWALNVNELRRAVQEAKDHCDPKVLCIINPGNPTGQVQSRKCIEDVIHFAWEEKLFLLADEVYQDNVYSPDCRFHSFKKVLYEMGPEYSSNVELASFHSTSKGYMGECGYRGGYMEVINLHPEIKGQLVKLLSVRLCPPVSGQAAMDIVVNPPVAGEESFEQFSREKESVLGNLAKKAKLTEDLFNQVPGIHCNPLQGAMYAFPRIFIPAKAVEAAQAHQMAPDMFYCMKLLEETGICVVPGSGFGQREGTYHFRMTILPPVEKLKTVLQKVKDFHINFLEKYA
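Recombinant GPT2 (10ng/uL) with 250uM a-KG and 2mM L-alanine, 30 min at room temperature, in HEPES pH 7.5 buffer. Pyruvate detected by pyruvate oxidase/HRP/Amplex Red fluorescence after 30 min in the dark; AOA (50uM) as positive control.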
NIH3T3 tox: kills NIH 3T3 cells; Potency, µM (top dose mostly 96.7 µM), inactives show top-dose activity change, negative = cytotoxicity, hits mostly inhibitors; NIH 3T3 viability, CellTiter-Glo ATP luminescence, 48-72 h; 94,000 tested, 4.3% active; further: on the % scale 0 is the no-effect control and ±100 the full control effect; nearly all actives have a fitted effect of over 55% in size
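Mouse fibroblast NIH 3T3 cells, 400 per well, received compound via pintool and were incubated for 48 or 72 hr prior to CellTiter-Glo ATP luminescence measurement.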
hNpr1 antagonist: human Npr1 receptor antagonism | P16066 | HEK293 hNpr1 GloSensor cGMP, ANP-stimulated luminescence | Potency, µM (doses to about 46.3 µM), for inactives: top-dose activity change, negative = inhibition, hits mostly inhibitors | 76,000 tested, 1.6% active | AID 1347048; calls by dose curve; further: on the % scale 0 is the no-effect control and ±100 the full control effect; nearly all actives have a fitted effect of over 60% in size
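Compound pre-incubated 30 min at room temperature on GloSensor-loaded HEK293 cells stably carrying hNpr1 and the pGS-40F cGMP biosensor. Stimulation uses hNppA at 0.1 nM final; luminescence is taken at baseline and 20 min post-agonist.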
HEK293 tox: HEK 293 cell cytotoxicity. HEK 293 viability, ATP luminescence (CellTiter-Glo), 48-72 h. Potency, µM (highest dose often 115 µM), for inactives: at the highest dose activity change, negative = cytotoxicity, usual class: inhibitors. 94,000 tested, 6.6% active; further: on the % scale 0 is the no-effect control and ±100 the full control effect; nearly all actives have a fitted effect of over 60% in size
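Pintool-delivered compounds were incubated with HEK 293 cells (250 cells/well) at 37 degree Celsius for 48 or 72 hr. ATP-dependent luminescence (CellTiter-Glo) then reported remaining viable cells.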
FLuc inh-1: Photinus pyralis luciferase inhibition; Potency, µM (titrated, usually from 115 µM), actives largely listed as inhibitors; 76,000 tested, 2.5% active; purified P. pyralis luciferase, luminescence, biochemical; AID 1347043; further: on the % scale 0 is the no-effect control and ±100 the full control effect; nearly all actives have a fitted effect of over 65% in size
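Cell-free enzyme assay, 10nM P. pyralis luciferase, luciferin and ATP each at 10uM. Inhibition profiled over a 6-point titration, read as luminescence.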
FLuc SDR -ATP: firefly luciferase binding stabilization, ATP absent; shares compounds with FLuc inh-1; Purified FLuc-C-HiBiT, Nano-Glo HiBiT luminescence, no ATP; Potency, µM (doses to about 32.7 µM), without a hit: at the highest dose activation (signal gain), hits mostly activators; 1,300 tested, 7.8% active; AID 1963318; further: nearly all actives have a fitted effect of over 55% in size
FLuc SDR ATP: stabilizes firefly luciferase with ATP present; Potency, µM (highest dose often 32.7 µM), for the others: at the top dose activation (gain of signal), actives largely listed as activators; shares compounds with FLuc inh-1; 1,300 tested, 8.7% active; purified FLuc-C-HiBiT + ATP, HiBiT complementation luminescence;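 further: signal reports ligand binding via conformational change of the enzyme rather than luciferase catalysis; % of control where 0% means no effect; nearly all actives have a fitted effect of over 55% in size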
FLuc inh-2: firefly luciferase enzyme inhibition | Potency, µM (titrated, usually from 32.7 µM), for inactives: at the top dose activity change, negative = inhibition, usual class: inhibitors | 1,300 tested, 42% active | purified FLuc-C-HiBiT enzyme, luciferin luminescence | shares compounds with FLuc inh-1; further: on the % scale 0 is the no-effect control and ±100 the full control effect; nearly all actives have a fitted effect of over 70% in size
The depositor's hits bear a star; i = inactive; ? = inconclusive; . = not tested or not shown; [ ] = dose if it differs, or a comment. Unless noted, the call rests on the fitted dose curve; in most records, active means well fitted curve in the direction sought with a large enough effect; inconclusive means small, poorly fitted or top-dose-only effect, or another doubt; inactive means no such curve, though single readings can be large; an effect the other way counts as inactive or inconclusive. Potency means the concentration at half of the fitted maximal effect.

SMILES	GPT2 inh	NIH3T3 tox	hNpr1 antagonist	HEK293 tox	FLuc inh-1	FLuc SDR -ATP	FLuc SDR ATP	FLuc inh-2
Cc1cc(-c2cc3c(cn2)CN(Cc2ccccn2)CCN3)ccn1	-1%[88.5 µM]	89µM*	2%[70.6 µM]	?	14µM*	21%[49.3 µM]	19%[49.3 µM]	?
Cc1cc(-c2cc3c(cn2)CN(Cc2cccs2)CCN3)ccn1	-4%[88.5 µM]	?	-21%[70.6 µM]	89µM*	6.3µM*	32%[49.3 µM]	?	11µM*
CCN1c2cc(C(=O)Nc3ccc(F)cc3)ccc2C(=O)N2CCCCC21 (centres undefined)	i	?	-13%	?	i	.	.	.
COCCOCc1nc(C2CCCN2C(=O)Nc2ccccc2F)no1 (centres undefined)	i	-11%	6%	i	i	.	.	.
N#Cc1c(-n2ncnc2-c2ccc(Br)cc2)sc2c1CCCCC2	.	.	.	.	.	23%	21%	9.9µM*
COc1cccc(CC(=O)NCCn2ccn3nc(-c4ccc(C)c(C)c4)cc3c2=O)c1	-3%	?	-3%	79µM*	13µM*	23%	13%	?
COc1ccc(-c2cc3c(=O)n(CCNC(=O)c4ccco4)ccn3n2)cc1	-1%	?	-16%	?	7.9µM*	?	?	9.9µM*
COc1cccc(C(=O)Nc2ccc(-c3nc4ccccc4s3)c(O)c2)c1	.	.	.	.	.	13%	9%	1%
COc1ccc(C(=O)NCCn2cccc2-c2nc(-c3ccccc3)no2)cc1	i	-3%	?	-24%	2.5µM*	?	?	2.8µM*
CC(NC(=O)C1CCN(C(=O)c2ncn3c2COC(c2ccccc2)C3)CC1)c1ccc(F)cc1 (centres undefined)	i	0%	-8%	5%	13µM*	13%	?	5µM*
O=C1Nc2ccccc2CNC12CCN(CC1CCNC1)CC2 (centres undefined)	i	i	.	i	.	.	.	.
NC(=O)C1CCCN(c2ncnc3c2cnn3-c2ccccc2)C1 (centres undefined)	.	.	.	.	.	?	?	11µM*
Cn1cnc(S(=O)(=O)N2CCC3(CC2)CC(CC(=O)N2CCOCC2)CCO3)c1 (centres undefined)	-4%	3%	4%	7%	i	.	.	.
O=C(C1CCCC1)N1Cc2ccccc2CC2(CCN(Cc3ccncc3)CC2)C1	i	?	.	?	.	.	.	.
CNC(=O)c1cccc2c1CCN2C(=O)Nc1ccc(C)cc1	i	?	6.3µM*	-26%	0.4µM*	11µM*	0.44µM*	0.35µM*
Cc1ccc2nc([C@H]3CCN(C(=O)C4CC4)C3)[nH]c2c1	-3%[88.5 µM]	-27%[174 µM]	0%[70.6 µM]	-14%[230 µM]	i	.	.	.
O=C1c2cnc(-c3ccccc3)nc2OCCN1CC1CC1	.	.	.	.	.	?	?	16µM*
COc1ccc(C(=O)N2CCN(Cc3ccc(=O)n(C)c3)CC2)cn1	i	i	4%	-7%	?	.	.	.
Cc1cc(-c2cc3c(cn2)CN(Cc2ccccc2O)CCN3)ccn1	-5%[88.5 µM]	?	?	?	5.6µM*	21%[49.3 µM]	13%[49.3 µM]	?
O=C(c1ccccc1)N1CCN(C(=O)c2nnn3c2COC(c2ccccc2)C3)CC1 (centres undefined)	i	-24%	-3%	-30%	i	.	.	.
O=C(NCCn1cccc1-c1nc(-c2ccc3c(c2)OCO3)no1)c1ccc(Cl)cc1	i	-26%	-22%	?	14µM*	13%	12%	?
Cc1ccc(-c2cc(C(=O)O)n(C)c2)cc1	i	-29%	-14%	0%	16µM*	11%	?	?
O=C(Nc1ccc2c(c1)OCCO2)N1CCCC(c2nc(C3CCOCC3)no2)C1 (centres undefined)	3%	-7%	1%	-5%	13µM*	23%	21%	?
CCn1cc(-c2ccc(F)cc2)cc1C(=O)O	-5%	-20%	-13%	-14%	i	16%	11%	-8%
CCCNC(=O)Cn1c(C)ccc(NC(=O)Nc2ccc(OC)cc2)c1=O	i	?	-17%	-27%	4µM*	?	?	6.2µM*
SMILES	GPT2 inh	NIH3T3 tox	hNpr1 antagonist	HEK293 tox	FLuc inh-1	FLuc SDR -ATP	FLuc SDR ATP	FLuc inh-2
O=C(O)c1cccc(-c2noc(-c3cccc([N+](=O)[O-])c3)n2)c1	.	.	.	.	.	11µM*	0.0079µM*	0.007µM*
COc1ccc(-c2cc(N3CCCC(NC(=O)c4cccc5[nH]ccc45)C3)n[nH]2)cc1 (centres undefined)	?	35µM*	-25%	45µM*	14µM*	14%	7%	?
Cc1ccc2nc(-c3ccc(NC(=O)C(F)(F)F)cc3)sc2c1	.	.	.	.	.	28%	?	0.79µM*
COc1ccc(-c2cc(N3CCCC(NC(=O)c4cccs4)C3)n[nH]2)cc1 (centres undefined)	?	?	-18%	?	14µM*	21%	13%	?
CCOc1ccc2nc(N3CCN(C(=O)c4ccco4)CC3)sc2c1	.	.	.	.	.	24%	15%	?
Cc1ccc(NC(=O)Nc2ccccc2)c(=O)n1CC(=O)NCC1CCCO1 (centres undefined)	-21%	?	-13%	-1%	14µM*	?	?	?
CC(C)(C)NC(=O)N1CCCCCCNC(=O)[C@@H]2C[C@@H](C(=O)NCCc3cnc[nH]3)C[C@@H]21	0%	-5%	-3%	i	i	.	.	.
CCCNC(=O)Cn1ccn2nc(-c3ccccc3)c(CO)c2c1=O	3%	-20%	1%	-1%	i	.	.	.
Fc1ccccc1Cc1cn2cc(-c3ccc(Cl)cc3)nc2s1	.	.	.	.	.	20%	?	1.6µM*
CNC(=O)c1cccc(-c2cnc(NC(=O)c3cn(C)cn3)c3c2CCO3)c1	.	.	.	.	.	23%[49.3 µM]	?	?
CC(=O)N1CCC(N2C[C@H](NC(=O)c3ccoc3C)[C@@H](C3CC3)C2)CC1	-4%	-7%	0%	4%	i	.	.	.
O=C(O)c1cccc(-c2noc(-c3cccc(F)c3)n2)c1	.	.	.	.	.	?	0.007µM*	0.007µM*
Oc1ccccc1CN1CCNc2cc(-c3ccccc3)ncc2C1	4%[88.5 µM]	79µM*	-29%[70.6 µM]	79µM*	2.5µM*	?	14%[49.3 µM]	?
CCc1cccc(NC(=O)C2CCN(C(=O)c3ncn4c3COC(c3ccccc3)C4)CC2)c1 (centres undefined)	i	-3%	?	-14%	3.5µM*	13%	1.2µM*	1.8µM*
